Screens from PubChem BioAssay.
A selection: hits, their analogues and other compounds. The true share with any hit is near 9.4%.
IMPase Li cell – qHTS Assay for Identifying the Cell-Membrane Permeable IMPase Inhibitors: Potentiation with Lithium. CHO-M1 cells, IP1 TR-FRET (IP-One), carbachol + lithium. Potency, µM (highest dose often 59.4 µM), without a hit: top-dose activity, negative = IMPase inhibition, hits mostly inhibitors. 0.35% of 210,000 active. AID 1457, 2008;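 further: IP1 builds up when IMPase is blocked and the TR-FRET signal falls; potency means the concentration at half of the fitted maximal effect; plate controls were basal vehicle for no effect and high inhibitor control for full effect; nearly all actives have a fitted effect of over 50% in size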
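Steps: plate 2000 CHO-M1 cells per well and culture 16–30 h; add compound and lithium; incubate 30 min, 37C; add d2-IP1 tracer and Eu cryptate anti-IP1 antibody in lysis buffer; read after 10 min at room temperature.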
ALDH1A1 inh – qHTS Assay for Inhibitors of Aldehyde Dehydrogenase 1 (ALDH1A1); Aldehyde dehydrogenase 1A1 (Homo sapiens), P00352; Purified ALDH1A1, NADH fluorescence, propionaldehyde substrate; Potency, µM (doses to about 75.3 µM), inactives show top-dose activity, negative = inhibition, usual class: inhibitors; 7.3% of 220,000 active; active means well fitted inhibition curve with a large enough effect, not every such curve was filed as active; inconclusive means small, poorly fitted or top-dose-only effect, or another doubt; inactive means no such curve, though single readings can be large or run the other way;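 further: potency means the concentration at half of the fitted maximal effect; plate controls were no enzyme wells and a reference inhibitor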
HTT cytoprotect – qHTS Multiplex Assay to Identify Dual Action Probes in a Cell Model of Huntington: Cytoprotection (ATP). AID 1471, 2008. PC12 HTT-Q103 induced, cytoprotection, ATP luminescence, 40 h. 0.14% of 230,000 active. Potency, µM (doses to about 56.4 µM), for inactives: cytoprotection (ATP increase), usual class: activators; further: potency means the concentration at half of the fitted maximal effect; % of control where 0% means no effect; nearly all actives have a fitted effect of over 45% in size
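Cells were plated at 1500 per well in phenol red-free DMEM with 5% equine and 5% calf serum. Tebufenozide (100 nM final) and compounds were added, then ATPlite reagent, and luminescence was read.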
HPGD block – qHTS Assay for Inhibitors of HPGD (15-Hydroxyprostaglandin Dehydrogenase); 4.3% of 150,000 active; purified HPGD, NADH fluorescence kinetic, PGE2 substrate; Potency, µM, for the others: at the top dose activity change, negative = inhibition, most hits filed as inhibitors; AID 894, 2007; 15-hydroxyprostaglandin dehydrogenase [NAD(+)] (Homo sapiens), P15428; active means well fitted inhibition curve with a large enough effect, not every such curve was filed as active; inconclusive means small, poorly fitted or top-dose-only effect, or another doubt; inactive means no such curve, though single readings can be large or run the other way; further: potency means the concentration at half of the fitted maximal effect; on the % scale 0 is the no-effect control and ±100 the full control effect
Target sequence (P15428 whole entry, looked up): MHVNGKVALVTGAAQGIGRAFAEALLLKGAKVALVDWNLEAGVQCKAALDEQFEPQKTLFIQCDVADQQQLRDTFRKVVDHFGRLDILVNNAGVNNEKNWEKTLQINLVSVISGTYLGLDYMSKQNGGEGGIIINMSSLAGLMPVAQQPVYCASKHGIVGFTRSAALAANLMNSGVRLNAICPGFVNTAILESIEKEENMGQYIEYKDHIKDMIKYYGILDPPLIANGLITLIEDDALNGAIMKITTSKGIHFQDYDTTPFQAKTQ
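20 nM HPGD preincubated 15 min at room temperature with compound in 50 mM Tris-HCl pH 8, 0.01% Tween 20. Started with 1 mM NAD+ and 30 uM prostaglandin E2; NADH fluorescence (360/450 nm) read 5 times over 30-s intervals, last minus first.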
IMPase inh – qHTS Assay for Identifying the Cell-Membrane Permeable IMPase Inhibitors; Inositol monophosphatase 1 (Rattus norvegicus), P97697; CHO-M1 cells, IP1 accumulation, HTRF TR-FRET ratio; AID 901, 2007; 120,000 tested, under 10 active; inhibition (IP1 accumulation), % at 46.1 µM; active means well fitted curve in the direction sought with a large enough effect in the signal ratio, not every such curve was filed as active; inconclusive means small, poorly fitted or top-dose-only effect, or a change in a side signal; inactive means no such curve, though single readings can be large or run the other way; the % refers to the signal ratio;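 further: cells stimulated with carbachol in lithium chloride buffer; plate controls were DMSO basal wells for no effect and reference inhibitor wells for full effect; higher means more IMPase inhibition seen as more IP1 and lower FRET ratio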
Target sequence (P97697 whole entry, looked up): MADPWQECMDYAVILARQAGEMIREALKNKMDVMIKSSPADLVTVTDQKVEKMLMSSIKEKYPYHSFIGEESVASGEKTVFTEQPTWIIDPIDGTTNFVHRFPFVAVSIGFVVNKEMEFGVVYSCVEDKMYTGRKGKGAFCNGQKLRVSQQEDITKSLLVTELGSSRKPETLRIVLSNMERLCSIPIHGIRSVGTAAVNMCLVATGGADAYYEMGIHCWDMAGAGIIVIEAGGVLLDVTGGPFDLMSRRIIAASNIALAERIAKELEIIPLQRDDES
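Measured: the HTRF emission ratio (665/620 nm) plus the 620 nm donor channel, each fitted to the Hill equation to give AC50. Cells were CHO-M1 given compounds up to 46 uM and a 30 min carbachol stimulation at 37C.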
HttQ103 aggreg – qHTS Multiplex Assay to Identify Dual Action Probes in a Cell Model of Huntington: Aggregate Formation (GFP); PC12 HttQ103-GFP aggregates, Acumen cytometry, 40 h; Potency, µM (titrated, usually from 46.1 µM), without a hit: at the highest dose activity change, negative = inhibition, hits mostly inhibitors; 1.1% of 220,000 active; AID 1688, 2009; further: potency means the concentration at half of the fitted maximal effect; on the % scale 0 is the no-effect control and ±100 the full control effect; nearly all actives have a fitted effect of over 60% in size
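Aggregates are detected as GFP objects 1–25 µm with signal 6 STDEV over background in lysates of induced PC12 cells. These carry Huntingtin exon 1 with 103 glutamines fused to GFP under an ecdysone promoter; compounds titrated.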
* = called active by the depositor; ? = inconclusive; nt = no result given; [ ] = remark or other dose. Unless noted, the call rests on the fitted dose curve; in most records, active means well fitted curve in the direction sought with a large enough effect; inconclusive means small, poorly fitted or top-dose-only effect, or another doubt; inactive means no such curve, though single readings can be large; an effect the other way counts as inactive or inconclusive.

SMILES | IMPase Li cell | ALDH1A1 inh | HTT cytoprotect | HPGD block | IMPase inh | HttQ103 aggreg
NCCC1([N+](=O)[O-])CCNCC1 | 3% | 12%[13.5 µM] | -2%[10 µM] | -3% | nt | nt
COc1ccc(-c2nc3cnc(N4CCOCC4)nc3n(-c3ccc(OC)cc3)c2=O)cc1 | -16% | ? | -38% | nt | nt | nt
COc1cccc(C(=O)Nc2ccc(S(=O)(=O)Nc3onc(C)c3C)cc2)c1 | -11%[38.3 µM] | 15% | -2% | 35µM* | 7 | -9%
O=C(O)CN(c1ccc(F)cc1)S(=O)(=O)c1ccc2c(c1)OCCO2 | -10%[38.3 µM] | 6% | 3.2µM* | -4% | -9 | nt
COCCCNC(=S)Nc1ccccc1[N+](=O)[O-] | -2% | 22µM* | -89%[10 µM] | nt | nt | ?
O=C(/C=C/c1ccccc1)Oc1cccc(C(=S)N2CCOCC2)c1 | 3% | 4.5µM* | 1% | nt | nt | -11%
COc1ccc(/C=C2\C(=O)N(c3c(Cl)cc(Cl)cc3Cl)N=C2NC(=O)c2cccc([N+](=O)[O-])c2)cc1 | -1% | ? | 27%[10 µM] | 22µM* | nt | 25%
O=C1NC(=O)c2cc(NC(=O)C3CCCO3)ccc21 (configuration not stated) | -3%[38.3 µM] | ? | 18% | ? | 0 | -8%
CCOc1cc(/C=C(\C#N)c2[nH]nc(N)c2C#N)ccc1O | -2%[38.3 µM] | ? | -112% | 25µM* | 4 | -32%
O=C(O)CCC/C=C\C[C@H]1C(=O)C[C@@H](O)[C@@H]1/C=C/[C@@H](O)CCc1ccccc1 | -8% | 3% | 30% | -7% | nt | nt
Cc1ccc(NC(=O)Cn2cnc3sc(C(=O)O)c(C)c3c2=O)cc1Cl | nt | nt | nt | nt | -4 | nt
CCC(c1nnnn1C1CCCCC1)N(Cc1ccco1)Cc1cc2ccc(OC)cc2[nH]c1=O (configuration not stated) | 15%[38.3 µM] | ? | -24%[10 µM] | -26% | -5 | ?
COc1ccc(Nc2cc(C)nc3ncnn23)c(OC)c1 | -5%[38.3 µM] | 11% | -13% | 16µM* | 5 | 7%
CCc1cc(-c2[nH]ncc2-c2ccc3c(c2)OCO3)c(O)cc1O | 24%[38.3 µM] | -6% | -24% | ? | ? | 11µM*
Cc1c(CNC2CCCC2)c(C(=O)O)c(C)n1Cc1ccccc1 | 16% | 5% | 115%[10 µM] | -5% | nt | 0.79µM*
CN(Cc1ccco1)c1ccnc(-c2ccccc2C(F)(F)F)n1 | 13% | ? | -35% | nt | nt | nt
C/C(Cn1nc([N+](=O)[O-])cc1C)=N\NC(=O)COc1ccccc1[N+](=O)[O-] | 2% | 14µM* | -23%[10 µM] | -8% | nt | 13%
OC[C@@H]1O[C@@H](n2cnc3cncnc32)[C@@H](O)[C@H]1O | nt | nt | 13%[1.9 µM] | nt | -7 | nt
Cc1nc2cnc(N3CCNCC3)nc2n(CCC#N)c1=O | 7% | ? | 21% | ? | nt | nt
Cc1ccc(NC(=O)c2ccc(OC(=O)c3ccco3)cc2)cc1 | 26%[38.3 µM] | -1% | -75%[0.074 µM] | -11% | 8 | -16%
O=C(c1ccncc1)N1CCC[C@@]2(CCN(Cc3ccncc3)C2)C1 | ? | 22µM* | -4% | -13% | nt | nt
COc1ccc(CN(CC2CCC(C(=O)O)CC2)C(=S)Nc2cc(C)ccc2C)cc1 (configuration not stated) | -11% | 3.5µM* | ? | nt | nt | 3%
Cc1cccc(/C=N\NC(=O)c2ccc(Cl)cc2)c1O | 5% | 8% | -82%[10 µM] | nt | nt | 0.45µM*
Cc1cc(NC(=O)c2ccc([N+](=O)[O-])o2)ccc1NC(=O)c1ccco1 | 13% | 25µM* | -38% | nt | nt | ?
COc1cc(CNc2ccc3[nH]c(=O)[nH]c3c2)cc(Br)c1OCC(=O)NC(C)(C)C | 63%[38.3 µM] | 0.32µM* | nt | ? | 10 | ?
SMILES | IMPase Li cell | ALDH1A1 inh | HTT cytoprotect | HPGD block | IMPase inh | HttQ103 aggreg
O=C(Nc1cccc(-c2nc3ncccc3o2)c1)c1ccc(-c2cccc(Cl)c2Cl)o1 | nt | nt | nt | nt | -9 | nt
O=C(CSc1ccc(Cl)cc1)NC1CCCC1 | 1%[38.3 µM] | -4% | 0%[10 µM] | 10µM* | 5 | 8%
Cc1ccc(NC(=O)C(=O)NCCN2CCN(S(=O)(=O)c3ccccc3)CC2)cc1C | 5% | ? | -28% | nt | nt | 12%[9.22 µM]
CC(=O)c1cccc(NC(=O)C2C(c3ccccc3)C2(Cl)Cl)c1 (configuration not stated) | 6% | -1% | -24% | nt | nt | -1%
COc1nc(NC23CC4CC(CC(C4)C2)C3)nc(OC)n1 | -3%[38.3 µM] | 25µM* | -12% | -10% | 3 | -11%
Cc1ccc(NC(=O)Cn2cnc3cc([N+](=O)[O-])ccc3c2=O)c(Cl)c1 | nt | 2.8µM* | -2%[10 µM] | nt | nt | 19%[9.22 µM]
CCn1c(SCC(=O)Nc2ccc(C(=O)OC)cc2)nc2cccnc21 | -5% | 1% | -11%[10 µM] | 3.5µM* | 4 | 10%
O=C(Nc1cccc(F)c1)N1CCCC2(CCN(C(=O)c3ccncc3)CC2)C1 | 7% | 19% | -5% | -7% | nt | nt
O=C(O)C(F)(F)C(F)(F)C(F)(F)C(F)(F)C(=O)O | 2% | 17%[13.5 µM] | 0%[10 µM] | -11% | nt | nt
CCOC(=O)N1CCC(N2C(=O)c3ccccc3C2Nc2ccc(S(=O)(=O)N3CCCCC3)cc2)CC1 (configuration not stated) | 13% | 25µM* | -37% | nt | nt | 10%
Cc1sc(NC(=O)c2ccco2)c(CN2CCN(Cc3ccccc3)CC2)c1C | 28% | 28µM* | -76% | nt | nt | ?
COc1ccc(N(C(=O)c2ccc(Cl)cc2)S(=O)(=O)c2ccc(C)cc2)cc1 | nt | nt | nt | nt | 13 | nt
Cn1c(=N)c(S(=O)(=O)c2ccccc2)cc2c(=O)n3ccccc3nc21 | 24%[38.3 µM] | ? | -17% | ? | 3 | 3.2µM*
CC(Oc1ccc(Cl)cc1Cl)c1nc(-c2ccc(NC(=O)c3ccncc3)cc2)no1 (configuration not stated) | 14% | 1% | -19%[10 µM] | ? | -3 | 15%
COc1ccc2ccc3c(c2c1)N=CC1(O3)N(C)c2ccccc2C1(C)C (configuration not stated) | 34% | 13µM* | 29%[10 µM] | ? | 8 | ?
